Sampled rows, rich in hits. Any-hit rate of the full collection: about 2.3%.
ID4 SMM = binders of human ID4 protein, primary screen, biochemical, small molecule microarray, single point | 31,000 tested, 1.2% active | calls only | DNA-binding protein inhibitor ID-4 (Homo sapiens), P47928 | AID 624137, 2012 | Flag-ID4 binding, fluorescence F/B; call rule not given here;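 also: a binder raises fluorescence above local background on the spot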
mut p53 react = mutant p53 pathway re-activators, primary screen, cell-based, SW480, luciferase, single point, HTS; activation, % at 9.98 µM; AID 624151, 2012; SW480 PUMA-promoter luciferase, p53 mutant reactivation; 28,000 tested, 1.5% active; in the data active = activation above about 52%
* marks the source's active call; other numbers are inactive results; i = inactive; + = active, no number.

SMILES	ID4 SMM	mut p53 react
CO[C@H]1[C@H](O)[C@H](O[C@H]2CC[C@]3(C)C4CC[C@]5(C)[C@H](C6=CC(=O)OC6)CC[C@]5(O)C4CC[C@@H]3C2)O[C@@H](C)[C@@H]1O[C@@H]1O[C@H](CO[C@@H]2O[C@H](CO)[C@@H](O)[C@H](O)[C@H]2O)[C@@H](O)[C@H](O)[C@H]1O (some centres not stated)	i	-103
CC1CCC/C=C/C2CC(O)CC2C(O)/C=C\C(=O)O1 (configuration not stated)	i	-89
COC1=CC(=O)OC(/C=C/c2ccccc2)C1 (configuration not stated)	i	90*
Cn1cc(C(=O)C(=O)N[C@H]2CN3CCC2CC3)c2ccccc21	i	8
COc1ccc(CN2CCN(CCO)CC2)c(OC)c1C	i	14
O=C(N[C@H]1CN2CCC1CC2)c1ccc(Cl)cc1	+	12

High-throughput results (PubChem BioAssay)
